Measured values taken from PubChem BioAssay.
Potency and affinity values are given separately. Activity calls are given as the source filed them. Entries that show only a call come without a potency. The limit is not given here; nearly all actives have IC50 up to about 0.91 µM.

The compounds below were run against Calcium-dependent protein kinase 4 (Plasmodium falciparum (isolate 3D7)) (UniProt Q8IBS5) (assay: PfCDPK4 kinase inhibitors, biochemical, TCAMS library (AID 1159588)). Conditions: recombinant PfCDPK4, Kinase-Glo ATP depletion luminescence.
Sequence of Calcium-dependent protein kinase 4 (Plasmodium falciparum (isolate 3D7)) (Q8IBS5 whole entry, looked up): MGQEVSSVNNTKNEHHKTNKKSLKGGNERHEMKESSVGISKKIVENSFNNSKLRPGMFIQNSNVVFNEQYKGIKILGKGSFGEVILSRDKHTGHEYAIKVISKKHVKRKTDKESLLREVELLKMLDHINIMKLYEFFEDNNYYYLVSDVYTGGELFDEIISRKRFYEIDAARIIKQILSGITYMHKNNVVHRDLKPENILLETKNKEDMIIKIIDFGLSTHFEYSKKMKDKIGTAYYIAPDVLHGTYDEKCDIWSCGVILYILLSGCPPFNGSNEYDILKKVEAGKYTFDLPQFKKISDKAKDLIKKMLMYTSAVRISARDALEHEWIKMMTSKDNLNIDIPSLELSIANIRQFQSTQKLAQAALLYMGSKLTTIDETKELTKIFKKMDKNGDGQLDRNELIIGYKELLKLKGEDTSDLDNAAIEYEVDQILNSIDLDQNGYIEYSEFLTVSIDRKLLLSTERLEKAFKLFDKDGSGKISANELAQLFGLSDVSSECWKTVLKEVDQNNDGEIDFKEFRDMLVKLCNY

| SMILES | outcome |
| --- | --- |
| Cc1[nH]c(C)c(-c2ccc(OCc3cc(C(F)(F)F)cc(C(F)(F)F)c3)nc2)c(=O)c1Cl | inactive |
| COc1cc(C)c(NC(=O)c2cccc3c(=O)c(C)c(-c4ccccc4)oc23)cc1OC | inactive |
| Cc1c(CNCCCNc2cc(=O)c3ccccc3[nH]2)sc(C(F)F)c1Br | inactive |
| C[C@@H](C(N)=O)N1CCCCC1c1ccc(OCc2cccc(F)c2)cc1 (stereo not given in full) | inactive |
| O=[N+]([O-])c1ccc2c(-c3ccccc3)c(-c3ccccc3)n(O)c2c1 | inactive |
| CN1CCC(c2c[nH]c3ccc(NC(=O)Nc4ccc(-c5ccncc5)cc4Cl)cc23)CC1 | inactive |
| O=C(Nc1ccc(Cl)c(Cl)c1)N1CCc2cc3nccc(N4CCN5CCC[C@H]5C4)c3cc21 | inactive |
| CNC(=O)c1cnc(Nc2ccc(OCC(O)CN(C)C)cc2)nc1Nc1cccc(OC)c1 (stereo not given) | inactive |
| CC(=O)Nc1ccc(CN(Cc2ccc(OC(C)(C)C)cc2)Cc2ccc3c(c2)OCCO3)cc1 | inactive |
| O=C(NCC1CCC(C(=O)NCc2cccc(C(F)(F)F)c2)CC1)c1ccc(O)c(-c2ccc(Cl)c(Cl)c2)c1 (stereo not given) | inactive |
| CC1(C)N=C(N)N=C(N)N1c1ccc(Cl)c(Cl)c1 | inactive |
| CCOc1ccc(-c2cc3nc(C4CCNCC4)c(C(=O)Nc4ccc(C)cc4Cl)cn3n2)cc1 | inactive |
| O=C(/C=C/c1ccc(Cl)c(Cl)c1)NCCCCCN1CCCC(C(=O)Nc2cccc(Cl)c2)C1 (stereo not given) | inactive |
| N#Cc1cccc(-c2cccc(C(=O)NC3CCC(CCN4CCc5ccc(C#N)cc5CC4)CC3)c2)c1 (stereo not given) | inactive |
| COc1cccc2c(NCc3ccccc3)nc(NCCCN3CCCCC3C)nc12 (stereo not given) | inactive |
| COc1cc(C=CC(=O)N2CCC(CCN3CCC(c4c[nH]c5ccccc45)CC3)CC2)cc(OC)c1 | inactive |
| Cc1cc(Cl)ccc1OC(C)C(=O)N1CCc2ccccc21 (stereo not given) | inactive |
| Cc1nc(-c2cccc(Nc3nccc(NCC(O)c4ccccc4)n3)c2)cs1 (stereo not given) | inactive |
| CC(C)(C)c1ccc(S(=O)(=O)Nc2ccccc2Cn2nc(N3CCNCC3)ccc2=O)cc1 | inactive |
| CCn1ccc2c(N3CCCS3(=O)=O)cc(C(=O)N[C@@H](Cc3ccccc3)[C@H](O)CNC(C)(C)CCCC(C)C)cc21 | inactive |

| SMILES | outcome |
| --- | --- |
| O=C(CC(=O)C(F)(F)F)c1ccccc1[N+](=O)[O-] | inactive |
| CCOc1ccc(Br)cc1/C=C/C(=O)Nc1ccc2c(c1)CN(C)CCC2 | inactive |
| COc1ccc2nccc(NN=Cc3ccccc3)c2c1 | inactive |
| CN(C(=O)/C=C/c1cc(C(F)(F)F)ccc1F)C1CCN(CCCCCNC(=O)/C=C/c2ccc(Cl)c(Cl)c2)CC1 | inactive |
| Nc1cnc(C#Cc2cc3ncnc(N(CCN4CCOCC4)c4ccc(OCc5cccc(F)c5)c(Cl)c4)c3s2)cn1 | inactive |
| Cc1nnsc1C(=O)Nc1ccc(-c2cccc(-c3nc4c(C)cccc4[nH]3)c2)cc1 | inactive |
| O=[N+]([O-])c1ccc(C(O)CNCCc2ccccc2)cc1OCc1ccccc1 (stereo not given) | inactive |
| COc1cc2ccccc2c(OC)c1CCNCCCCNCCc1c(OC)cc2ccccc2c1OC | inactive |
| COc1ccc(Cl)cc1N1CCN(CCCNC(=O)c2ccc(-c3nc4cc(Cl)c(F)cc4[nH]3)c(F)c2)CC1 | inactive |
| c1ccc2c(c1)CN(Cc1cc3ccccc3[nH]1)CC1(CCN(Cc3c[nH]c4cnccc34)CC1)O2 | inactive |
| Oc1ccc(CCNc2nc(NCCCOc3cccc(CN4CCCCC4)c3Cl)nc(N3CCNCC3)n2)cc1 | inactive |
| O=C(CC1CCCC1)Nc1ccc2c(c1)CCC2 | inactive |
| CCN1CCN(C(=O)NC(C(=O)N(C)Cc2ccc(-c3ccc(C(F)(F)F)cc3)cc2)c2cccs2)C(=O)C1=O (stereo not given) | inactive |
| Oc1c(CN2CCC(Cc3ccccc3)CC2)cc(Cl)c2cccnc12 | inactive |
| C=C[C@]1(C)C[C@@H](OC(=O)NC(=O)CCCS(=O)(=O)c2nnc(C)s2)[C@]2(C)[C@H](C)CC[C@]3(CCC(=O)[C@H]32)[C@@H](C)[C@@H]1O | inactive |
| COc1c(C2CCN(CCCCNC(=O)c3ccc(-c4ccc(C(=O)C(F)(F)F)cc4)cc3)CC2)ccc2c1CCCC2 | inactive |
| O=C(NC1CCCc2ccccc21)C1CCCN(C(=O)c2ccc(O)c(-c3ccc(Cl)c(Cl)c3)c2)C1 (stereo not given) | inactive |
| CC(=O)Nc1ncc(C(=O)Nc2cccc(-c3cccc(-c4nc5ccccc5[nH]4)c3)c2)s1 | inactive |
| CCN(CC)C(=O)C1CCCN(C(=O)Nc2cc(C(F)(F)F)cc(C(F)(F)F)c2)C1 (stereo not given) | inactive |
| CCC(C)NS(=O)(=O)c1ccc2nc(Nc3ccc(C)cc3)n([C@H](C)C(C)(C)C)c2c1 (stereo not given in full) | inactive |
